Each structure is given as a SMILES string. Values joined by “and” are separate entries in the source; they are usually repeats but may differ in a detail not shown here. Equal entries are not always repeated. Among all 290,000 compounds or so, about 3,000 (1%) were called active. Many of the other results were omitted from the sample, so actives are more common in it than they were. Unmarked numbers belong to inactive results. Rule as the data show it: active = inhibition mostly above about 36% (no sharp cut-off); inactive = mostly below about 34%.

The assay can be described thus: NOD1 signaling inhibitors, primary screen, cell-based, luminescence, uHTS (AID 1578).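 Also: HEK-293T reporter cells stimulated with the NOD1 agonist gamma-tri-DAP.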 Conditions: NOD1-driven NF-kB luciferase reporter cells, at 4 µM, active compounds read high.
Consider `Cc1noc(C(=O)NCc2ccco2)c1Cl`, for which the inhibition was -14.8%.

For the compound `COc1cc(C(=O)Nc2ccc(Nc3ccccc3)cc2)cc(OC)c1OC`, the inhibition was -1.1%.

`Cc1cc(C=C2C(=O)CCCC2=O)c(C)n1-c1ccccc1`: the inhibition was -19.3%.

Consider `COc1ccc(Cn2c(/C=C/c3ccccc3)nc3ccccc32)cc1`, for which the inhibition was -65.7%.

`COc1ccc(OC)c(NC(=O)c2nnn(Cc3ccccc3C)c2N)c1`: the inhibition is -33.8%.

For `COc1ccc(C(=O)NNC(=S)NC(=O)c2ccc(Br)o2)cc1OC`, the inhibition is 37.6% (active).

On to `COc1ccc(C(=O)N/C(=C\c2cn(S(=O)(=O)N(C)C)c3ccccc23)C(=O)N2CCOCC2)cc1`, for which the inhibition was -6.8%.

For `N#CC(C#N)=c1ccc2c(c1)N1C3=C(CCCC3)CC3CCCCC31N=2` (stereo not given), the inhibition was 7%.

Regarding `COc1ccc(N2CCN(C(=O)c3cc(=O)c4cc(C)c(C)cc4o3)CC2)cc1`, the inhibition is -10.3%.

For `Cc1ccc(C(=O)NCc2ccc(F)cc2)cc1NC1=NC2CS(=O)(=O)CC2S1` (stereo not given), the inhibition is -41.2%.

With `Fc1ccccc1/C=C1\CCCC2=C1Nc1nnnn1C2c1ccccc1F` (stereo not given), the inhibition was 11.4%.

Take `C=CCc1cc(Cl)ccc1OCCOCCNCCOC`: the inhibition was -24.9%.

Regarding `Cc1ccccc1CSCCNC(=O)CCSc1ccccc1`, the inhibition was 71.3% (active).

As to `CCS(=O)(=O)CCSc1nc2ccccc2s1`, the inhibition is -2.7%.

Take `O=C(N/N=C/c1ccc(OCc2ccccc2)cc1)c1ccncc1`: the inhibition was -35.1%.

In the case of `Cc1noc(NC(=O)c2cccc(C(F)(F)F)c2)c1Cl`, the inhibition is -5.6%.

On to `CN1CCN(C(=O)CCC(=O)O)CC1`, for which the inhibition was -14.8%.

In the case of `COc1ccccc1-n1c(-c2ccccc2)c[n+]2c1CCc1ccccc1-2`, the inhibition is 52.9% (active) and 68.6% (active).

For `COc1ccc(CN2CCCC(C(=O)c3ccc(Cl)cc3)C2)cc1Cn1cccn1` (stereo not given), the inhibition is -12.4%.

For `CCC(C)NC(=O)CN(c1ccc(OC)cc1)S(=O)(=O)c1ccccc1` (stereo not given), the inhibition was -38.9%.

Regarding `CCOc1ccc2noc3c2c1C(=O)c1ccccc1-3`, the inhibition is -12.5%.

Take `CC1CCCC(C)N1C(=O)c1cccc2c1-c1ccccc1/C2=N/O` (stereo not given): the inhibition was 75.8% (active).

For the compound `COc1cccc2c1C(=O)c1c(O)c3c(c(O)c1C2=O)C[C@@](O)(C(C)=O)C[C@@H]3O[C@H]1C[C@H](N)[C@H](O)[C@H](C)O1`, the inhibition is 108% (active).

`CC(Sc1cccc[n+]1[O-])C(=O)Nc1ccc([N+](=O)[O-])cc1Cl` (stereo not given): the inhibition is -22.4%.

Take `Cc1ccsc1/C=N\NC(=O)Cn1nnc2ccccc21`: the inhibition is -9.3%.

For the compound `O=C(NCc1ccccc1OC(F)(F)F)C1CCC(=O)N(CCc2ccccn2)C1` (stereo not given), the inhibition was -25.8%.

For the compound `Cc1ccc(S(=O)(=O)c2nnn3c2nc(N2CCCCC2)c2ccccc23)cc1`, the inhibition is -42.5%.

For `CCN(CC)S(=O)(=O)c1ccc(F)cc1`, the inhibition is 71.7% (active).

`O=C(CN1CCN(S(=O)(=O)N2CCCCCC2)CC1)Nc1ccc(Br)cc1`: the inhibition is -32.9%.

As for `O=S(=O)(NC1CC1)c1ccccc1`, the inhibition is -1%.

For the compound `COc1ccccc1N1CCN(CC(O)c2ccc3cc[nH]c3c2)CC1` (stereo not given), the inhibition was -10.9%.

In the case of `CCOC(=O)/C(=C/c1ccc(OC(=O)c2ccccc2)cc1)C(C)=O`, the inhibition was -13.5%.

Consider `COc1ccc(-c2noc(N3CCC(C(=O)NCc4ccccc4Cl)CC3)n2)cc1`, for which the inhibition is 49.5%.

With `COc1cc2c(cc1OC)C(c1ccc(-c3ccccc3Cl)o1)=NCC2`, the inhibition is 75.2% (active).

For `O=C(C1CCN(c2ccc(N3CCOCC3)nn2)CC1)N1CCN(c2ccc(F)cc2)CC1`, the inhibition is -18.2%.

Consider `COc1cc(-c2nc(-c3ccccn3)no2)cc(OC)c1OC`, for which the inhibition was -30.9%.

Regarding `O=C(CSc1nnnn1-c1ccccc1)Nc1ccc(Cl)cc1`, the inhibition was 18.8%.

Consider `CCC1(c2ccccc2)NC(=O)N(CC(=O)NCc2ccccc2OC)C1=O` (stereo not given), for which the inhibition was 0.8%.

For `C=C(C)COc1ccc(-c2[nH]ncc2-c2ccc(Br)cc2)c(O)c1`, the inhibition is -22.6%.

In the case of `Cc1cc(C)cc(NCc2ccncc2)c1`, the inhibition is -8.1%.

Regarding `Nc1nc(SCC(=O)N2CCCCC2)[nH]c(=O)c1NC(=O)c1cccs1`, the inhibition is -15.7%.

Take `O=C1c2ccccc2NC(c2ccccc2F)N1NS(=O)(=O)c1ccccc1` (stereo not given): the inhibition was -13%.

For `O=C(O)c1ccc(NCc2cccnc2)c([N+](=O)[O-])c1`, the inhibition was -17.4%.

Take `CN(C)CCC(=O)c1ccc2c(c1)OCO2`: the inhibition was 59.1% (active).

Consider `COCc1[nH]nc2c1C(c1cccc(OC)c1)C(C#N)=C(N)O2` (stereo not given), for which the inhibition was 4.9%.

On to `CCN1CCN(Cc2ccc(NC(=O)c3ccc(C)c(NC(=O)c4nccn4C)c3)cc2C(F)(F)F)CC1`, for which the inhibition is 7.7%.

For `CCCCn1c(NC(=O)CC)c(C#N)c2nc3ccccc3nc21`, the inhibition is -7.1%.

With `CCOc1cc(/C=C2/NC(=S)NC2=O)ccc1OCc1ccc([N+](=O)[O-])cc1`, the inhibition was -30%.

Regarding `CCOC(=O)c1ccc(NC(=O)C2(c3ccccc3)CCCC2)cc1`, the inhibition is 14%.

As for `COc1ccc2cnn(CCOc3ccccc3)c(=O)c2c1OC`, the inhibition is -63%.

On to `CCOC(=O)c1c(C)oc2c1c(C=NCCC(=O)O)c(O)c1ccccc12`, for which the inhibition was -16.5%.

Regarding `Cc1ccc(S(=O)(=O)Oc2ccc(/C=C(/NC(=O)c3ccccc3)C(=O)NCCCC(=O)O)cc2)cc1`, the inhibition is -18.3%.

With `O=C(CN1CC[n+]2c(-c3cccs3)csc21)c1ccc(-c2ccccc2)cc1`, the inhibition is 56.9% (active).

In the case of `Oc1c(Br)cc(/C=N/n2c(-c3ccccc3)n[nH]c2=S)c(Br)c1O`, the inhibition was -1.1%.

On to `O=C(O)CC1(CC(=O)N2CCN(CCO)CC2)CCCC1`, for which the inhibition is -19.8%.

As to `CCOc1ccccc1NC(=O)c1cc(C(=O)c2cc(Br)ccc2O)coc1=N`, the inhibition is 56.4% (active).

Take `COc1ccccc1C(=O)O/N=C(\N)c1ccccn1`: the inhibition was -10%.

Take `C=CCNc1nc(C(=O)OCC(=O)c2ccc(C)c([N+](=O)[O-])c2)cs1`: the inhibition is -31.1%.

Regarding `O=C(C#Cc1ccccc1)c1ccco1`, the inhibition was 72.9% (active).

Turning to `CCO[C@@H]1OC(C(=O)N2CCN(C)CC2)=C[C@H](c2csc3ccccc23)[C@H]1CCCO`, the inhibition was -18%.

In the case of `O=C1c2ccccc2-c2c1cccc2C(=O)N1CCCCC1`, the inhibition is -12.6%.

As to `CC(=O)N1c2ccccc2C2(O)N=C(C)SC12` (stereo not given), the inhibition is 66.4% (active).

On to `COc1ccc(CCNC(=O)c2ccc(-c3ccc([N+](=O)[O-])cc3Cl)o2)cc1OC`, for which the inhibition is 95.8% (active).

Take `CCCCn1c(NC(=O)c2ccccc2)c(C#N)c2nc3ccccc3nc21`: the inhibition was 88.5% (active).

`O=C(O)Cc1ccc(NC(=O)Cc2ccc3ccccc3c2)cc1`: the inhibition is -30.6%.

On to `Cc1ccc2nc(NC(=O)c3ccc(-c4nc5ccccc5s4)s3)sc2c1`, for which the inhibition is -74.1%.

As for `Cc1ccc(C(=O)NC(NCc2ccccc2)C(Cl)(Cl)Cl)cc1` (stereo not given), the inhibition was 5.2%.

As to `O=Cc1c(C(=O)O)n(CC(=O)O)c2ccccc12`, the inhibition is -37%.

In the case of `CCCCCCc1cc2cc(C(=O)Nc3ccccc3OC)c(=O)oc2cc1O`, the inhibition is -4.9%.

In the case of `CC1CC(C)CN(S(=O)(=O)N2CCCC(C(=O)NCCCN3CCOCC3)C2)C1` (stereo not given), the inhibition was 16.8%.

On to `CCN(CC)CCNCC1C(=O)O[C@@H]2C[C@@]3(C)CCC[C@H](C)C3=C[C@H]12` (stereo not given in full), for which the inhibition was -10.7%.

For the compound `O=C(N/N=C/C(Cl)=C/c1ccc([N+](=O)[O-])cc1)C(=O)Nc1cccc(C(=O)O)c1`, the inhibition is -14.1%.

`O=C1NC(=S)N/C1=C/c1cccnc1`: the inhibition is 16.2%.

For `CCn1nc(C(=O)NCC(c2cccs2)N2CCOCC2)c2ccccc2c1=O` (stereo not given), the inhibition is -2.4%.

Consider `COc1ccccc1CNC(=O)COC(=O)CNS(=O)(=O)c1ccc(C)cc1`, for which the inhibition is -3%.

For the compound `O=C(Nc1nc(-c2ccc(Br)cc2)cs1)c1cccnc1`, the inhibition was -26.9%.

For the compound `CCn1c(SCC(=O)Nc2nc(-c3ccc(C)cc3)cs2)nnc1-c1ccccc1`, the inhibition is 31%.

For `COc1cc2[nH]c(=S)nc(NCc3ccc(Cl)cc3)c2cc1OC`, the inhibition was -8.3%.

In the case of `Cc1ccc(C(=O)c2coc3cc([N+](=O)[O-])c(O)c([N+](=O)[O-])c23)cc1`, the inhibition is 21.2%.

Turning to `C=C(C)CN(CC)C(=O)c1ccc(OC2CCN(S(=O)(=O)N(C)C)CC2)cc1`, the inhibition was 59.3% (active).

On to `O=C(O)c1ccccc1C(=O)Nc1ccc(Br)c(C(F)(F)F)c1`, for which the inhibition was -11.4%.

As for `CC(C)Oc1cccc(C(=O)C2CCCN(Cc3ccc4nonc4c3)C2)c1` (stereo not given), the inhibition was 55.2% (active).

For `COCCCn1c(SCc2ccccc2)nc2cc(OC)c(OC)cc2c1=N`, the inhibition was 5.9%.

As to `COc1ccc(-c2c(-c3cc(OC)c(OC)c(OC)c3)noc2C)cn1`, the inhibition was -8.6%.

For the compound `COc1ccc(CS(=O)(=O)/C(Cl)=C(/Cl)C(=O)Nc2ccc(OC)nc2)cc1`, the inhibition was 78.4% (active).

Regarding `CCn1nc(C)c(Br)c1Nc1ccc(Br)cc1`, the inhibition was 7.5%.

On to `CNC(=S)N(CCc1c(C)[nH]c2ccc(C)cc12)Cc1cccnc1`, for which the inhibition was -9%.

In the case of `COC(=O)C(Cc1c[nH]c2ccccc12)NC(=O)CNC(C)=O` (stereo not given), the inhibition was 6.8%.

`CCN1C=CC(=C2C(=O)c3ccccc3C2=O)C=C1`: the inhibition is 90.4% (active).

Turning to `Cc1cnc(C(=O)Nc2ccc(N3CCOCC3)cc2)cn1`, the inhibition is -18.5%.

As to `CCCn1c(/C=C/c2ccccc2)nc2ccccc21`, the inhibition was -41.4%.

In the case of `Cc1oc2c(Cl)c(Cl)c(O)c(CN(C)C)c2c1C(=O)c1ccc(Cl)cc1`, the inhibition was 65.8% (active).

Turning to `Cc1ccccc1-n1nc2c(c1NC(=O)c1c(-c3ccccc3Cl)noc1C)CS(=O)(=O)C2`, the inhibition is -10.3%.

In the case of `COC(=O)C1=C(C)Nc2c(c(=O)n(C)c(=O)n2C)C1c1ccncc1` (stereo not given), the inhibition is 68.6% (active).

As to `N#CC(C(=O)c1ccccc1Cl)=C1SCCCS1`, the inhibition is -2.6%.

In the case of `CC(C)(C)c1cc(CN2CCN(CCO)CC2)cc(C(C)(C)C)c1O`, the inhibition is 45.2%.

In the case of `CC(=O)Oc1ccc(N2C(=O)C3C4C=CC(CO)(O4)C3C2=O)cc1` (stereo not given), the inhibition is -9.3%.

Take `COc1cc(/C=N/Nc2snc(SC)c2C#N)cc(OC)c1OC`: the inhibition is 68.9% (active).

With `Cc1ccsc1C=Nc1ccc(O)cc1`, the inhibition is 27.4%.

Turning to `COc1ccc(CNC(=O)c2ccc(CS(=O)(=O)Cc3ccccc3F)o2)cc1`, the inhibition was 6%.
